# Sm TGR inh = inhibitors of Schistosoma mansoni thioredoxin glutathione reductase. Q962Y6. purified TGR, DTNB reduction, TNB absorbance 405 nm. Potency, µM (highest dose often 114 µM), for the others: at the highest dose activity change, negative = inhibition, most hits filed as inhibitors. 3% of 360,000 active; note: nearly all actives have a fitted effect of over 60% in size
#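 First, TGR (20 nM dispensed) and NADPH were mixed with compound. Second, a 15 min room-temperature incubation followed. Third, further NADPH and then DTNB were added to start the reaction. Finally, TNB absorbance was monitored kinetically.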
# AmpC detergent = blocks E. coli AmpC beta-lactamase in detergent assay; P00811; AmpC hydrolysis of nitrocefin, absorbance 480 nm, 0.01% Triton; Potency, µM (series often up to 114 µM), inactives show at the highest dose activity change, negative = inhibition, actives largely listed as inhibitors; 0.041% of 370,000 active; AID 485294;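 note: 0% = no-compound wells and -100% = no-enzyme wells; nearly all actives have a fitted effect of over 25% in size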
# Target sequence (P00811 whole entry, looked up): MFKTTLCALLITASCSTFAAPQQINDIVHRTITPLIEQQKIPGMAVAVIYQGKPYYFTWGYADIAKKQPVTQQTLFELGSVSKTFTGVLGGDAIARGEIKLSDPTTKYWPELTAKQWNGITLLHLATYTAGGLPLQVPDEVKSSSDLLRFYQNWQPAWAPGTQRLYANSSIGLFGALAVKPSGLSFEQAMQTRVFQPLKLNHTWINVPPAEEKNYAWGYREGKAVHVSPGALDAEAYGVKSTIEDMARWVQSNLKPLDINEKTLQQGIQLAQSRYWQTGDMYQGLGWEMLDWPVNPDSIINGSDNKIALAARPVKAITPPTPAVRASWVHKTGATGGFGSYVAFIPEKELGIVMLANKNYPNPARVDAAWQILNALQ
#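 AmpC (5.3 nM in the dispensed reagent) in 20 mM phosphate pH 7.0 with 0.01% (detergent screen) or 0.0001% Triton X-100 was preincubated with compounds for 15 min at room temperature. Nitrocefin was then added from an 800 uM solution, and hydrolysis was followed at 480 nm.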
# AmpC inh no detg = AmpC beta-lactamase inhibition without detergent. Potency, µM (highest dose often 57.1 µM), without a hit: at the highest dose activity change, negative = inhibition, hits mostly inhibitors. 0.52% of 330,000 active. AID 485341. P00811. AmpC nitrocefin hydrolysis, absorbance 480 nm, 0.0001% Triton;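 note: plate controls were no compound for no effect and no enzyme for full effect; nearly all actives have a fitted effect of over 20% in size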
#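 AmpC (5.3 nM in the dispensed reagent) in 20 mM phosphate pH 7.0 with 0.01% (detergent screen) or 0.0001% Triton X-100 was preincubated with compounds for 15 min at room temperature. Nitrocefin was then added from an 800 uM solution, and hydrolysis was followed at 480 nm.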
# An asterisk follows results filed as active; ? = inconclusive; . = no result shown. Most compounds without a hit are left out; they make up all but 3.3% or so of the library. Calls come from the whole dose curve; as a rule, active = well fitted curve in the direction sought with a large enough effect; inconclusive = small, poorly fitted or top-dose-only effect, or another doubt; inactive = no such curve, though single readings can be large; an effect the other way counts as inactive or inconclusive. Unless noted, % is set by controls: 0 for no effect and ±100 for the full control effect; potency is the fitted concentration of half-maximal effect.
SMILES,Sm TGR inh,AmpC detergent,AmpC inh no detg
CCSc1cc(C2C(C#N)=C(N)OC(C)=C2C(=O)OC)c(C)o1 (configuration not stated),25µM*,1%,-7%
Cc1oc(-c2ccc3c(c2)OCCO3)cc1C(=O)NC(Cc1ccccc1)C(=O)O (configuration not stated),35µM*,-1%,-5%
COc1ccc(NC(=O)Cn2c(=O)n(-c3cccc(C(F)(F)F)c3)c(=O)c3sccc32)cc1,0%,5%,.
Cc1ccc(NC(=O)C2=CC(c3cccs3)=NS(=O)(=O)N2C)cc1,-12%,-10%,-34%
CNc1oc(C)nc1S(=O)(=O)c1ccccc1,1.6µM*,-3%,-22%
CC(C)(C)C1c2[nH]c3ccccc3c2CCN1Cc1cccc(OCCO)c1 (configuration not stated),-7%,1%,-11%
O=C1C(Nc2cccc(O)c2)=C(N2CCCCC2)C(=O)c2ccccc21,10µM*,?,-50%
C/C=C(\C)C(=O)N1CC2(CC(c3cccc(NC(=O)CC(c4ccccc4)c4ccccc4)c3)=NO2)C[C@H]1C(N)=O (some centres not stated),0%,4%,174%
COc1cc(NC(=O)Cn2cc(S(=O)(=O)N3CCC(C)CC3)c3ccccc3c2=O)cc(OC)c1OC,5%,13%,.
COc1cc2ncc3c(-c4ccccc4)nn(CC(=O)NC4CCCCC4)c3c2cc1OC,-11%,22%,.
Cc1cc(C)c(C(=O)COC(=O)c2ccc(NC(=O)CC#N)cc2)cc1C,15%,11%,6.3µM*
Cc1nnsc1C(=O)Oc1ccccc1Cl,45µM*,22%,.
CC(C)(C)N1C(=O)NC(=O)/C(=C\c2ccc3c(c2)CCN3CCCCl)C1=O,?,4%,-41%
O=C(NCc1cccnc1)c1ccc(S(=O)(=O)N2CCCCC2)cc1,19%,-9%,-8%
COc1ccc(OC)c(N(CC(=O)NCc2ccccc2)S(=O)(=O)c2ccccc2)c1,7%,0%,.
CCOc1ccc(N(CC(=O)NCCSCc2ccco2)S(=O)(=O)c2ccc(F)cc2)cc1,4%,7%,-3%
CCC(O)(CCN1CCCCC1)c1ccccc1 (configuration not stated),14%,?,-11%
CCOC(=O)C1=C(O)/C(=C/c2ccc(CNC(=O)C(=O)Nc3ccc(C)cc3)o2)N=C1C,18µM*,1%,-24%
O=C1NC(=O)N(Cc2ccccc2)C(=O)/C1=C/N1CCCc2ccccc21,?,-10%,-36%
Cc1cc(C)cc(-n2cnc3cc(C(=O)NC4CCCCCC4)ccc32)c1,-9%,9%,.
O=C(CN1CCN(c2ccccc2)CC1)NC(=O)NCc1ccco1,-16%,-4%,-16%
CCOC(=O)c1ccccc1NC(=O)/C=C/C(=O)O,?,6%,-21%
CC(C)N(Cc1cn(C)nc1-c1cccc(Cl)c1)CC1CCC(=O)N1 (configuration not stated),31%,3%,138%
Cc1ccc(-n2c(=O)c3c4c(sc3n(CC(=O)c3ccc(Cl)cc3)c2=O)CCC4)cc1C,3%,?,.
Cc1ccc(S(=O)(=O)Cc2nc(-c3ccc(C(=O)NCc4ccccc4F)cc3)oc2C)cc1,7.9µM*,-2%,.
SMILES,Sm TGR inh,AmpC detergent,AmpC inh no detg
O=C(NCc1ccccc1)c1ccc2nccnc2c1,-3%,-5%,-7%
CC(C)c1ccc(C2c3c(-c4ccccc4O)n[nH]c3C(=O)N2CCc2ccccc2)cc1 (configuration not stated),11%,-1%,.
COc1ccc(Nc2nc3ccc(Cl)cc3n3nnnc23)cc1OC,3%,-9%,.
O=C(O)CCc1ccc(-c2ccccc2)n1-c1cccc(Br)c1,16µM*,14%,.
CCc1ccc(CNC(=O)Cc2ccc(NC(=O)N3CCSc4ncccc43)cc2)cc1,4%,17%,.
CCc1ccc(NCCC(=O)c2ccc(Br)cc2)cc1,13µM*,0%,-2%
O=C(CSc1nc2ccccc2n1Cc1c(F)cccc1Cl)N1CCN(c2ccc(F)cc2)CC1,?,-1%,.
COc1ccc(-c2noc(CCCC(=O)NCc3ccco3)n2)cc1OC,40µM*,-12%,2%

# Screens from PubChem BioAssay.
